Values joined by “and” are separate entries in the source; they are usually repeats but may differ in a detail not shown here. Identical values can stand only once. Hit rate of the full screen: of about 16,000 compounds, about 5,800 (36%) were called active. About 23% were inconclusive and are not listed. Calls follow the shape of the dose curve; as a rule, active = well fitted curve in the direction sought with a large enough effect; inconclusive = small, poorly fitted or top-dose-only effect, or effect the other way; inactive = no such curve, though single readings can be large or run the other way. This is one part of the list. The source holds several records for some structures; these can differ, active in one and inactive in another.
% is scaled to controls: 0 for no effect and ±100 for the full control effect.

This test deals with Cytochrome P450 2C19 (Homo sapiens) (UniProt P33261). The experiment in a line: Cytochrome panel assay with activity outcomes. The conditions noted are these: recombinant CYP, pro-luciferin dealkylation, luminescence, p450-cyp2c19; series mostly up to 57.1 µM. The method, then: The P450 gene superfamily is involved in the metabolism and clearance of xenobiotics. This assay used various human CYP P450 isozymes to measure the dealkylation of various pro-luciferin substrates to luciferin. The luciferin is then measured by luminescence after the addition of a luciferase detection reagent. Pro-luciferin substrate concentration in the assay was equal to its KM for its CYP P450 isozyme. Inhibitors and some substrates limit the production of luciferin, and decrease measured luminescence.
Cytochrome P450 2C19 (Homo sapiens), sequence (P33261 whole entry, looked up): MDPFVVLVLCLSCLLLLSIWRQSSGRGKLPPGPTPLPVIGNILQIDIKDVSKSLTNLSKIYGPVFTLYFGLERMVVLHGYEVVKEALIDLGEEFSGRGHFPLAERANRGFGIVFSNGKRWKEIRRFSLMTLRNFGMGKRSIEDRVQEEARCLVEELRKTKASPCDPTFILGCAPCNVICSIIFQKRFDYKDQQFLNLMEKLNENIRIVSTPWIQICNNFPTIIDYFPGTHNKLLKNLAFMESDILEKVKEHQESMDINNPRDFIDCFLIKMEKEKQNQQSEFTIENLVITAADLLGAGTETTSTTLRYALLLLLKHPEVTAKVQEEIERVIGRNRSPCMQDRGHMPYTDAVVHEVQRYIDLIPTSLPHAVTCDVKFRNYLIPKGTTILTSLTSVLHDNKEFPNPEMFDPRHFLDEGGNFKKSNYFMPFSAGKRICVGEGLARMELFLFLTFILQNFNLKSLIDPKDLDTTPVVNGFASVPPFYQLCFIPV
NCGC Assay Protocol Summary:
1, Reagent, 2 uL, Isozyme and Pro-Luciferin
2, Library compounds, 23 nl, 40 uM to 0.24 nM dilution series
3, Controls, 23 nl, Isozyme specific inhibitor
4, Reagent, 2 uL, NADPH regeneration solution
5, Incubation time, 60 min, Isozyme specific temperature
6, Reagent, 4ul, Detection reagent
7, Incubation time, 20 min, Isozyme specific temperature
8, Detection, 1 sec, ViewLux luminescent read
The luciferase-based P450-GloTM Screening Systems were obtained from Promega (Madison, WI) for CYP 1A2 (V9770), CYP 2C9 (V9790), CYP2 C19 (V9880), CYP 2D6 (V9890), and CYP 3A4 Luciferin-PPXE (V9910) and were adapted for 1,536-well microplates and an automated protocol. The control compounds furafylline for 1A2 (F124), sulfaphenazole for CYP 2C9 (S0758), ketoconazole for CYP 2C19 (K1003), quinidine for 2D6 (Q3625), and ketoconazole for 3A4 (K1003) were purchased from Sigma Aldrich (St. Louis, MO). Recombinant P450 enzymes were obtained from baculovirus constructs expressed in insect cells (BD/Gentest).
Medium-binding white solid Kalypsys plates used. Mixtures kept on ice. 1A2: 10 nM 1A2, 100 uM Luc-ME, 100 mM KPO4; 2C9: 10 nM 2C9, 100 uM Luc-H, 25 mM KPO4; 2C19: 5 nM 2C19, 10 uM Luc-H EGE, 50 mM KPO4; 2D6: 5 nM 2D6, 30 uM Luc-ME EGE, 100 mM KPO4; 3A4: 10 nM, 25 uM Luc-PPXE. All amounts are reflected in their final concentration, working concentration is 2x.
NADPH regeneration solution: 1.3 mM NADP+, 3.3 mM glucose-6-phosphate, 3.3 mM MgCl2, 0.4 U/mL glucose-6-phosphate dehydrogenase for all isozymes, 200 mM KPO4 for 3A4. Mixture prepared at RT but kept on ice during automated run.
RT incubation in auxilliary plate hotel for 1A2, 2D6, and 3A4; 37C for 2C9 and 2C19.
Keywords: P450, CYP1A2, CYP2C19, CYP2C9, CYP2D6, CYP3A4, Luciferase, MLSMR, MLSCN, NIH Roadmap, qHTS, NCGC
`O=C1CS[C@@H](c2ccccc2Cl)c2cc(Cl)ccc2N1`: the half-maximal activity concentration (AC50) is 25.1 µM (active). Still for that read-out and setting: the figure for `O=C(Nc1ccc(Cl)cc1C(=O)c1ccccc1)c1ccco1` is 4.47 µM (active); for `CS(=N)(=O)CC[C@@H](N)C(=O)O` (stereo partly specified) it is “inactive”; for `NCC1(CC(=O)O)CCCCC1` it is “inactive”. On to `CCN(CC)C(=O)N[C@H]1C[C@H]2c3cccc4[nH]cc(c34)C[C@@H]2N(C)C1`, for which the AC50 entry is “inactive”.

Regarding `CC[N@+]1(C)CCC[C@@H](OC(=O)C(O)(c2ccccc2)c2ccccc2)C1`, the AC50 entry was “inactive”. For `CCCCc1ccc(-c2nc(NC(=O)C3C4CCC(O4)C3C(=O)O)sc2C)cc1` (stereo unspecified), the AC50 was 3.98 µM (active). For the compound `O=C(Nc1ccccc1)N1CCC2(CC1)CCN(C(=O)Oc1ccccc1)CC2`, the AC50 entry was “inactive”.

`COC(=O)C1=CCCN(C)C1`: the AC50 result was “inactive”. With `O=C1C2CCN(CC2)C1(CO)CO`, the AC50 was 0.631 µM (active) and the activity, negative = inhibition is -4.59% [at 11.4 µM] (inactive). Regarding `COc1cc2c(cc1OC)[C@H](C)NCC2`, the activity, negative = inhibition was -21.2% [at 25.6 µM] (inactive). As to `O=C(CCCN1CCC2(CC1)C(=O)NCN2c1ccccc1)c1ccc(F)cc1`, the AC50 result is “inactive and 6.31 µM (active)”. On to `O=C(O)c1ccccc1Nc1cccc(C(F)(F)F)c1`, for which the AC50 result is “inactive”. In the case of `Cn1c[n+](C)cc1C(O)c1ccccc1` (stereo unspecified), the AC50 result is “inactive”. For `Nc1nc(OCc2ccccc2)c2[nH]cnc2n1`, the AC50 is 6.31 µM (active). Still for that read-out and setting: the entry for `C[C@@]12CCC(=O)C=C1C=C[C@H]1[C@H]3CC[C@](O)(CCC(=O)O)[C@]3(C)CC[C@@H]12` is “inactive”; for `Cc1ccc(OP(=O)(Oc2ccc(C)cc2)N2C=Cc3ccccc3[C@H]2C#N)cc1` it is 2.51 µM (active); for `COc1ccccc1CN1CCCC2(CCN(C(=O)Oc3ccccc3)CC2)C1` it is “inactive”.

Take `CCCN1CCc2cccc3c2[C@@H]1Cc1ccc(O)c(O)c1-3`: the AC50 result was “inactive”. Consider `C[C@]12CC[C@H](O)C[C@@H]1CC[C@H]1[C@H]2CC[C@]2(C)C(=O)CC[C@@H]12`, for which the AC50 result was “inactive”.

Take `COC(=O)c1[nH]c2ccc(Br)cc2c1NC(=O)Oc1ccccc1`: the AC50 was 11.2 µM (active). For the compound `C[N+](C)(C)CC#CCN1CCCC1=O`, the AC50 entry is “inactive”. `CNCCc1c[nH]c2ccc(O)cc12`: the AC50 result is “inactive”.

Turning to `CC(=O)OCC1=C(C(=O)O)N2C(=O)[C@@H](N)[C@@H]2SC1`, the activity, negative = inhibition was 12.6% [at 25.6 µM] (inactive). Turning to `CC(=O)N1CC[N+](C)(C)CC1`, the AC50 result is “inactive”. For the compound `C[C@H]1CC[C@]2(OC1)O[C@@H]1C[C@@H]3[C@@H]4CC[C@H]5C[C@@H](O)CC[C@]5(C)[C@@H]4CC(=O)[C@@]3(C)[C@H]1[C@@H]2C`, the AC50 entry was “inactive”.

With `CCCC[N+]1(C)[C@@H]2CC(OC(=O)[C@@H](CO)c3ccccc3)C[C@H]1[C@H]1O[C@H]12` (stereo partly specified), the AC50 entry is “inactive”. Regarding `CCOC(=O)C1=C(C)OC(N)=C(C#N)C12C(=O)N(C)c1ccccc12` (stereo unspecified), the AC50 is 28.2 µM (active). Consider `CCCCc1nc2ccccc2c(=O)n1-c1ccc(Cl)cc1[N+](=O)[O-]`, for which the AC50 entry was “inactive”.

Take `Oc1ccc2c3c1O[C@H]1c4[nH]c5ccccc5c4C[C@]4(O)[C@H](C2)N(CC2CC2)CC[C@@]314`: the AC50 was 10 µM (active). Consider `CCNC[C@H](O)c1cccc(O)c1`, for which the activity, negative = inhibition was -8.41% [at 25.6 µM] (inactive). On to `C=CCN1C[C@H](C)N([C@H](c2ccc(C(=O)N(CC)CC)cc2)c2cccc(OC)c2)C[C@H]1C`, for which the AC50 entry is “inactive”. Still for that read-out and setting: the figure for `COc1ccc(CCNc2cc(-c3ccccc3)nc3ncnn23)cc1` is 11.2 µM (active); for `C[C@@]12C=CC(=O)C=C1CC[C@@H]1C2=CC[C@]2(C)[C@@H]1CC[C@H]2C(=O)CN1CCN(c2cc(N3CCCC3)nc(N3CCCC3)n2)CC1` it is “inactive”; for `c1ccc2nc(N3CCNCC3)ccc2c1` it is “inactive”.

On to `Oc1ccc2c3c1O[C@H]1c4oc5ccccc5c4C[C@]4(O)[C@H](C2)N(CC2CC2)CC[C@@]314`, for which the AC50 result is “inactive”. `N#Cc1ccc(CN2CC[C@@]3(CCCNC3)C2)cc1`: the AC50 result is “inactive”. Same read-out and setting: the same measure for `CCOC(=O)[C@@H]1[C@@H]2c3ccccc3-c3ccccc3[C@H]2C[C@H]1O`: 2 µM (active). Turning to `CC(=O)NCCc1c[nH]c2ccccc12`, the AC50 was 10 µM (active). Still for that read-out and setting: the same measure for `CCCN(CCC)[C@@H]1CCc2ccc(O)cc2C1`: “inactive”. Turning to `O=C(Oc1ccc([N+](=O)[O-])cc1)N1CCC(N2CCCCC2)CC1`, the AC50 entry was “inactive”. `CN1CC[C@@]23c4ccccc4N[C@H]1[C@]21CCN(C)[C@@H]3Nc2ccccc21`: the AC50 result is “inactive”. With `CCCN1CCC[C@@H]2Cc3[nH]ncc3C[C@H]21`, the AC50 entry was “inactive”.

As for `CC(C)N(CC[C@@](C(N)=O)(c1ccccc1)c1ccccn1)C(C)C`, the AC50 result is “inactive”. For the compound `O=C(Nc1ccccc1)N1CCCC2(CCN(C(=O)Oc3ccccc3)CC2)C1`, the AC50 entry is “inactive”.
